# Assay results: PubChem BioAssay AID1159606 (Sanford-Burnham Center for Chemical Genomics, 2016)
# About 7,300 (2%) of roughly 360,000 compounds were called active. Rule as the data show it: active = inhibition above about 50%; inactive = the rest. The list comes from a sample in which actives are over-represented; it also holds similar structures and randomly drawn compounds.
# Assay: blockers of TWEAK-induced Fn14 reporter activity – luciferase reporter cells, uHTS, primary screen (AID 1159606)
# Conditions: TWEAK-stimulated Fn14 reporter cells, luciferase luminescence, 8 h; at 10 µM; stronger effect = higher value
row,Compound,inhibition
1,CCN(CC)CCn1c(=S)[nH]c2ncccc2c1=O,11.7% (inactive)
2,Cc1cc(Cl)c(S(=O)(=O)N(C)C)cc1OCC(N)=O,12.6% (inactive)
3,C[C@@H]1CN([C@@H](C)CO)C(=O)CCCn2nncc2CO[C@H]1CN(C)Cc1ccc(C(F)(F)F)cc1,1.47% (inactive)
4,OC[C@@H]1CN(Cc2ccncc2)C[C@H](n2cnc3c(N4CCN(c5ccccc5)CC4)ncnc32)O1,29.9% (inactive)
5,CCCc1c(-c2ccccc2F)ncn1Cc1ccccc1OC,2.25% (inactive)
6,COc1ccccc1C(=O)NC(=S)Nc1ccccc1N1CCCCC1,53.6% (active)
7,c1ccc(-n2ncc3c(N4CCCC4)ncnc32)cc1,62.5% (active)
8,CCOc1c2ccc(C(=O)NCc3ccc4c(c3)OCO4)cc2nn1C,-1.73% (inactive)
9,C=CCn1c(SCc2nnc(-c3ccccc3)o2)nnc1C(O)c1ccccc1 (stereo unspecified),-3.86% (inactive)
10,CC1(C(=O)NS(=O)(=O)c2ccccc2)CCN1C(=O)C1CCCCC1 (stereo unspecified),-10.4% (inactive)
11,Cc1noc(C)c1NC(=O)N(C)C[C@@H]1Oc2cc(Br)ccc2S(=O)(=O)N([C@@H](C)CO)C[C@H]1C,18.1% (inactive)
12,O=C1CC(NNc2ccccc2)C(=O)N1c1cccc(Cl)c1 (stereo unspecified),15.1% (inactive)
13,Cc1csc(=O)n1CCC(=O)OCC(=O)Nc1ccc(N2CCOCC2)cc1,-8.76% (inactive)
14,C/C(=N/NC(=S)Nc1ccccc1)c1ccc2c(c1)OCO2,-46.3% (inactive)
15,O=C(NCC(=O)N1CCN(c2ccccc2O)CC1)c1ccc2ccccc2c1,-22.9% (inactive)
16,CSc1nnc(CNC(=O)c2ccccc2)n1-c1ccc(F)cc1,23.6% (inactive)
17,CCc1nc2ccccc2c(C(=O)NCc2ccc(OC)cc2)c1C,-1.16% (inactive)
18,Cc1ccc(-n2c(SCC(=O)NCc3ccc4c(c3)OCO4)nnc2-c2cccnc2)c(C)c1,-9.21% (inactive)
19,Cc1[nH]c(=O)c(C(=O)/C=C/c2ccccc2)c2c1CCCC2,83.9% (active)

row,Compound,inhibition
1,CC1COc2ccccc2N1C(=O)c1ccc(F)cc1 (stereo unspecified),0.29% (inactive)
2,CN(Cc1ccc(F)cc1)C(=O)CN1C(=O)c2ccccc2S1(=O)=O,7.88% (inactive)
3,O=C(C1CCC1)N1CCN(S(=O)(=O)c2ccc([N+](=O)[O-])cc2)CC1,4.46% (inactive)
4,COc1cc(C(O)c2nc(-c3cnn(C)c3)cs2)ccc1F (stereo unspecified),-2.28% (inactive)
5,O=C(CC(O)(C(F)(F)F)C(F)(F)F)Nc1ccc(Cl)c(Cl)c1,56.3% (active)
6,CCCCCN(C(=O)CCC(=O)OCCOc1ccc(OC)cc1)c1c(N)n(CCCC)c(=O)[nH]c1=O,-5.75% (inactive)
7,CC(C)NC(=O)Nc1cccc2c1O[C@@H](CN(C)S(=O)(=O)c1ccc(F)cc1)[C@@H](C)CN([C@H](C)CO)C2=O,3.62% (inactive)
8,CCOc1ccc(N2C(=O)CSC2=NC#N)cc1,11.8% (inactive)
9,CCOc1ccc(-c2c(C)n([O-])c3c([n+]2=O)CCCC3)cc1,-15.2% (inactive)
10,OC(c1ccccc1)c1nc(-c2cnc3ccccc3c2)cs1 (stereo unspecified),12.8% (inactive)
11,Cc1cccc2nc(CSc3nc4[nH]ncc4c(=O)n3-c3cccc(Cl)c3)cc(=O)n12,68.9% (active)
12,CC(C(=O)O)n1cnc2sc3c(c2c1=O)CCCC3 (stereo unspecified),-20.1% (inactive)
13,CC1(C)Cc2ccccc2/C(=C/C(=O)c2ccccc2)N1,-22.4% (inactive)
14,Cc1ccc2c(Cl)c(C(=O)NCCCn3ccnc3)sc2c1,-11.3% (inactive)
15,O=C(Cn1cnc2ccccc2c1=O)NCC1COc2ccccc2O1 (stereo unspecified),9.26% (inactive)
16,S=C(Nc1cccnc1)Nc1ccccn1,-12.4% (inactive)
17,O=C(NC(=S)Nc1ccccc1C(=O)O)c1ccc(-c2ccc(Br)cc2)o1,47.2% (inactive)
18,Cc1ccc(C(=O)N/C(=C\c2cccs2)C(=O)NCCc2ccccn2)cc1C,5.63% (inactive)
19,COc1cccc(CNc2nc(NCc3ccccc3OC)nc3ccsc23)c1,63.1% (active)

row,Compound,inhibition
1,CN(Cc1cccc2ncccc12)C(=O)CC1C(=O)NCCN1Cc1ccc(F)cc1 (stereo unspecified),-1.61% (inactive)
2,CC(=O)c1ccc(N2Cc3ccccc3C2)cc1,50.8% (active)
3,O=c1cc(N2CCCCC2)c(-c2ccccc2)nn1Cc1cccc(F)c1,-1.41% (inactive)
4,Cc1cccc(NC(=O)c2nc(S(=O)(=O)Cc3ccccc3)ncc2Cl)c1,75.7% (active)
5,O=C(CC[C@H]1O[C@@H](n2ccc(=O)[nH]c2=O)[C@H](O)[C@@H]1O)N[C@H](Cc1ccccc1)C(=O)NCc1ccco1,10.1% (inactive)
6,COc1ccc(OC)c(CN2C(=O)CCC2(C)c2nnnn2Cc2ccccc2)c1 (stereo unspecified),-0.14% (inactive)
7,Cn1c(=O)c2c(nc(Br)n2CCSc2nc3ccccc3o2)n(C)c1=O,7.06% (inactive)
8,COc1ccc(CN2C(=O)C(CC(=O)NCCN3CCOCC3)CC(C(=O)N(C(C)C)C(C)C)=C2C)cc1 (stereo unspecified),14.2% (inactive)
9,COc1cccc2cc(C(=O)N(C)C)c(=O)oc12,0.46% (inactive)
10,COc1ccc(NC(=O)CCNC(=O)Cn2cnc3sc4c(c3c2=O)CCCC4)cc1OC,-3.89% (inactive)
11,COc1cccc(C(=O)OCC(=O)c2[nH]c(C)c(C(C)=O)c2C)c1,-4.4% (inactive)
12,Cc1cc(S(=O)(=O)N2CCOCC2)ccc1OCC(=O)N1CCOCC1,3.41% (inactive)
13,C/C(=N/OC(=O)c1cccc(C(F)(F)F)c1)c1cnccn1,-1.14% (inactive)
14,COC(=O)c1ccc(NCc2cc(O)ccc2O)cc1,88.9% (active)
15,Cc1ccsc1C(=O)OCC(=O)c1cc(C)n(CC2CCCO2)c1C (stereo unspecified),103% (active)
16,CCOc1ccc(NCCC(=O)c2ccc3c(c2)OCO3)cc1,-3.49% (inactive)
17,O=C(O)C(F)(F)C(NCc1ccccc1)c1ccccc1 (stereo unspecified),-8.01% (inactive)
18,C=CCn1c(C)cc(C(=O)CN2C(=O)c3ccccc3C2=O)c1C,63.3% (active)
